# According to ChEMBL document CHEMBL3433997, “St. Jude Leishmania screening dataset” (2016):
# Several values for one entry are separate records, joined by “and”; a condition that tells them apart may be missing. Identical values can stand only once.
# Target: Glucose transporter (Leishmania mexicana) (UniProt O61059)
# Assay: ST_JUDE_LEISH: Cytotoxicity at 2uM final concentration against transgenic Leishmania Mexicana promastigotes LmGT2 that are glucose transport deficient and complemented with the L. Mexicana glucose transporter 2. Activity is measured by DNA content using SYBR green in vitro
# Assay type: functional
row,SMILES,inhibition
1,COc1cc(F)c2ncc(Cl)c([C@@H](O)CN3CCC(NCc4cc5c(cn4)OCCO5)CC3)c2c1,5.13%
2,O=[N+]([O-])c1ccc(C=NNc2nc3ccccc3[nH]2)cc1,-0.44%
3,Cc1cccc(-c2nn(-c3ccccc3)c3[nH]c(=O)c(CNC4CCCC4)cc23)c1,-0.29%
4,Nc1ccc(-c2nc3cc(Oc4ccc5[nH]c(-c6ccc(N)cc6)nc5c4)ccc3[nH]2)cc1,-0.55%
5,CC(C)(C)c1cc([N+](=O)[O-])cc(C(=O)Nc2ccccc2C(F)(F)F)c1O,-1.86%
6,N#Cc1cccc(C(=O)Nc2ccc(-c3cccc(CN4CCCC4)c3)cc2)c1,7.42%
7,O=C(Nc1cccc(OCCN2CCCC2)c1)Nc1ccc(Cl)c(Cl)c1,4.58%
8,CN1CCC(c2cc3c(cc2Br)CCN3C(=O)Nc2ccc(-c3ccncc3)c(Cl)c2)CC1,0.25%
9,COc1ccc2nc3cc(Cl)ccc3c(Nc3ccc(C(=O)O)cc3)c2c1,0.06%
10,CCCO[C@H](C(=O)OC)[C@@H](CC1Cc2ccccc2C1)C(=O)NCCC1=CCCCC1,2.2%
11,CN(C(=O)/C=C/c1ccccc1F)C1CCN(CCCCCNC(=O)/C=C/c2ccc(Cl)c(Cl)c2)CC1,5.34%
12,CCOc1ccc(CCCON2C(=N)N=C(N)NC2(C)C)cc1,9.73%
13,CCN(CC)CCN(Cc1ccc(-c2ccc(C(F)(F)F)cc2)cc1)C(=O)Cn1c(/C=C/c2ccco2)nc(=O)c2ccccc21,-1.26%
14,COc1ccc(C(=O)N2CCC(C(=O)NC(C)c3ccc(-n4ccnc4)cc3)CC2)c2ccccc12 (stereo not given),-0.59%
15,Cc1cc(CNCC2CCC(CNCCCc3ccccc3)CC2)ccc1O (stereo not given),7.65%
16,CCC[C@@H](/C=N/N(C)C(=O)OC(C)(C)C)NC(=O)[C@H](CC(C)C)NC(=O)c1cc2cccc(OC)c2o1,0.27%
17,COc1ccc2ncc(C#N)c(CCN3C[C@H](CNCc4ccccc4)[C@H](O)C3)c2n1,2.91%
18,O=C(Nc1cccc(-c2cccc(-c3nc4ccccc4[nH]3)c2)c1)NC1CC1c1ccccc1 (stereo not given),5.79% and 7.12%
19,c1cc(CNCCc2ccncc2)cc(-c2ccc(-c3nc4ccccc4[nH]3)s2)c1,-0.99%
20,Fc1ccc2[nH]c(-c3cccc(-c4cccc(CN5CCN(c6cnccn6)CC5)c4)c3)nc2c1,4.27%

row,SMILES,inhibition
1,CNc1ccc(CNCc2cccc(-c3ccc(-c4nc5ccccc5[nH]4)cc3)c2)cc1,-1.34%
2,CN(C)Cc1cccc(-c2ccc3ccnc(N)c3c2)c1,1.17%
3,COc1cc(Nc2nccc(Nc3ccc4c(C)n[nH]c4c3)n2)cc2ccccc12,-0.29%
4,CC(CNC(=N)c1cccc(C(=N)NCC(C)Oc2cccc(C3CCCCC3)c2)n1)Oc1cccc(C2CCCCC2)c1 (stereo not given),0.74%
5,CN(C)CCNCc1cccc(-c2ccc3c(Nc4ccc(F)cc4Cl)ccnc3c2)c1,5.03%
6,COc1ccc(-n2nc(C(=O)NCCC3=CCCCC3)c3ccccc3c2=O)cc1,-0.39%
7,Cc1cccc2nc(-c3ccc(-c4ccc(NC(=O)Nc5ccc(F)c(F)c5F)cc4)cc3)[nH]c12,7.14%
8,CC(C)CNC(=O)c1cncc(-c2ccc(CN(C)C3CCN(C)CC3)cc2)c1,1.87%
9,CCC[C@@H]([C@@H](CC(C)C)C(=O)N[C@@H](CCCCNC(=O)OCc1ccccc1)C(=O)Nc1ncccn1)N(O)C=O,17.1%
10,Cc1cccc(NC(=O)NC2CCN(CCCCCNC(=O)/C=C/c3ccc(Cl)c(Cl)c3)CC2)c1,3.5%
11,CCN(CCCN1CCCCC1)c1cc(C)nc(Nc2cccc3c2CCCC3)n1,1.57%
12,Cc1cc(SC(C)(C)C)cc2c(Cl)c(C(N)=O)cnc12,85.8%
13,O=C(Nc1cccc([N+](=O)[O-])c1)Nc1cccc(C(F)(F)F)c1,2.9%
14,CC(C)NCc1cccc(-c2cccc(NC(=O)c3ccc(C#N)cc3)c2)c1,-1.22%
15,Cc1ccc(Cc2c(C)nc3nc(N)nc(N)c3c2C)cc1,54.4%
16,CCn1ccc2c(N3CCCC3=O)cc(C(=O)N[C@@H](Cc3ccccc3)[C@H](O)CNC3CCCCC3)cc21,0.18%
17,CCOc1ccc(-c2nonc2NC(=O)CC(C)C)cc1OCC,-1.25%
18,N#Cc1ccc(N(CCOC(=O)c2ccccc2)Cc2ccccc2C(F)(F)F)cc1C(F)(F)F,-0.51%
19,CCOC(=O)c1nc(-c2ccccc2)[nH]c1NC(=S)NC1CCCCC1,-6.59%
20,CC(C)(C)C(=O)N1CCN(c2ccc([N+](=O)[O-])c(NC3CC3)c2)CC1,2.27%
